By Inhibition is commonly meant the drop in the measured response relative to a control, in per cent.

Measured potencies and affinities stand elsewhere.

The test system of one assay is Staphylococcus aureus. As to conditions: Concentration 32 ug.mL-1;; ASSAY_TEST Inhibition of Bacterial Growth; detection method Absorption (OD600); MEDIA CAMHB; plate type 384well; NBS; CORNING #3640; time 18 hr.
Turning to `CCC(Sc1nnc2c(=O)n(-c3cccc(OC)c3)ccn12)C(=O)Nc1cc(C)ccc1C` (stereo not drawn), the Inhibition is on record as 5.06%.
For `CCCCc1ccc(NC(=O)Cn2c(=O)c3nnc(C(C)C)n3c3ccccc32)cc1`, the Inhibition was determined as 13.14%.
On the same count and under the same terms, the same measure for `Cc1ccc(-c2ccc3nnc(CCC(=O)NCc4ccc(Br)cc4)n3n2)cc1`: 14.28%; for `COc1ccccc1-n1ccn2c(=O)n(Cc3ccc(F)cc3Cl)nc2c1=O`: 9.6%.
For `N#Cc1ccc(NC(=O)Cn2nc3c(Oc4ccccc4)nccn3c2=O)cc1`, the Inhibition is -0.45%.
For `COC(=O)c1ccc(NC(=O)Cn2nc3c4cc(-c5ccc(OC)cc5)nn4ccn3c2=O)cc1`, the Inhibition is recorded as 11.91%.
Same read-out and setting: the same measure for `COc1cc(Cl)c(C)cc1NC(=O)Cn1nc2ccc(SC(C)(C)C)nn2c1=O`: 0.92%; for `CCCCOc1ccc(-c2cc3c4nnc(SCC(=O)Nc5ccc(OC)cc5)n4ccn3n2)cc1`: -5.31%.
On the same count and under the same terms, the same measure for `Cc1ccc(Oc2nc3ccccc3n3c(=O)n(CC(=O)Nc4ccc5c(c4)OCO5)nc23)cc1`: 1.4%; for `Cc1cc(Br)ccc1NC(=O)Cn1nc2c(Sc3ccccc3)nccn2c1=O`: 4.58%; for `COc1ccccc1CNC(=O)Cn1nc2c(N3CCCCCC3)nccn2c1=O`: 17.1%.
Consider `Cc1ccccc1N1CCN(c2nccn3c(=O)n(CC(=O)NCc4ccc(Cl)cc4)nc23)CC1`, for which the Inhibition stood at 13.83%.
For the compound `Cc1ccc(C)c(Cn2nc3ccc(-c4ccc(C)c(C)c4)nn3c2=O)c1`, the Inhibition came to 6.01%.
On the same count and under the same terms, the figure for `COc1cccc(-n2ccn3c(-c4ccc([N+](=O)[O-])cc4)nnc3c2=O)c1` is 5.77%; for `CCCCN(C)c1ccc2nnc(CCc3nc(-c4cc(OC)cc(OC)c4)no3)n2n1` it is -6.16%.
On the same count and under the same terms, the figure for `COc1ccc(-c2cc3c4nn(CC(=O)Nc5cc(OC)ccc5OC)c(=O)n4ccn3n2)cc1` is 5.8%; for `COc1cccc(CN(c2ccc(Cl)cc2)S(=O)(=O)c2ccc3nncn3c2)c1` it is -6.52%; for `O=C(Cn1nc2c(N3CCN(c4ccccc4)CC3)nccn2c1=O)Nc1ccc2c(c1)OCO2` it is 13.69%.
On the same count and under the same terms, the same measure for `Cc1c(Cl)cccc1NC(=O)CSc1nc2ccccc2n2c(C)nnc12`: 7.92%.
For `O=C(CSc1nnc2c(=O)n(-c3cccc(F)c3)ccn12)N1CCN(c2ccc(F)cc2)CC1`, the Inhibition amounted to 3.76%.
Regarding `CC1CC(C)CN(c2nccn3c(=O)n(CC(=O)Nc4cccc(C(F)(F)F)c4)nc23)C1` (stereo not drawn), the Inhibition is reported as 16.31%.
Still for that read-out and setting: the same measure for `Cc1cccc(NC(=O)Cn2nc3c(SCc4ccc(Cl)cc4)nccn3c2=O)c1C`: 13.84%; for `Cc1nnc2c(SCC(=O)Nc3ccc(F)cc3F)nc3ccccc3n12`: 11.73%.
Same read-out and setting: the figure for `Cc1cccc(Sc2nc3ccccc3n3c(=O)n(CC(=O)Nc4c(C)cc(C)cc4C)nc23)c1` is 8.94%; for `O=S(=O)(c1cccn2cnnc12)N(Cc1cccc(Cl)c1)c1ccc(F)cc1` it is -11.31%; for `CCCCOc1ccc(-c2cc3c4nnc(SCC(=O)Nc5cc(F)ccc5C)n4ccn3n2)cc1` it is -12.48%.
Regarding `O=C(CCc1nnc2c3cc(-c4ccc(F)cc4)nn3ccn12)NCc1ccccc1Cl`, the Inhibition was -0.61%.
The same measure, in the same setting: the figure for `O=c1c2nnc(SCc3ccc(Cl)cc3)n2ccn1-c1ccc(F)cc1` is 4.01%.
On the same count and under the same terms, the same measure for `CC1CCc2c(sc3ncn4c(=O)n(CC(=O)Nc5ccc6c(c5)CCC6)nc4c23)C1` (stereo not drawn): 4.65%; for `Cc1cccc(C)c1NC(=O)Cn1nc2n(C)c(=O)c3c(c(-c4ccccc4)cn3C)n2c1=O`: 8.81%; for `CCCc1nnc2c(=O)n(CC(=O)N3CCCc4ccccc43)c3ccccc3n12`: 2.88%.
On the same count and under the same terms, the same measure for `COc1cccc(-n2ccn3c(SCC(=O)N4CCN(c5ccccc5F)CC4)nnc3c2=O)c1`: 12.37%; for `O=C(CSc1nnc2c(=O)n(-c3ccc(F)cc3)ccn12)N1CCN(c2ccc(F)cc2)CC1`: 9.4%.
Regarding `Cc1cccc(C)c1NC(=O)Cn1nc2c3c4c(sc3ncn2c1=O)CCCC4`, the Inhibition was found to be 7.51%.
With `O=C(Cn1nc2ccc(-c3ccccc3)nn2c1=O)NC1CCCCC1`, the Inhibition turned out to be 8.4%.
Still for that read-out and setting: the same measure for `COc1cccc(-n2ccn3c(SCC(=O)NCc4ccc(Cl)cc4)nnc3c2=O)c1`: 10.06%.
Same read-out and setting: the figure for `Cc1cccc(-c2nc(CSc3nc4ccccc4n4c(C)nnc34)c(C)o2)c1` is 9.9%.
For the compound `O=C(CCc1nnc2ccc(-c3ccc(Cl)cc3)nn12)NCc1ccc(F)cc1Cl`, the Inhibition was determined as 11.56%.
On the same count and under the same terms, the figure for `COc1ccc(Cl)cc1NC(=O)CSc1nc2ccccc2n2c(C(C)C)nnc12` is -6.36%.

A further assay deals with Escherichia coli. As to conditions: Concentration 32 ug.mL-1;; ASSAY_TEST Inhibition of Bacterial Growth; detection method Absorption (OD600); MEDIA CAMHB; plate type 384well; NBS; CORNING #3640; time 18 hr.
Take `CCC(Sc1nnc2c(=O)n(-c3cccc(OC)c3)ccn12)C(=O)Nc1cc(C)ccc1C` (stereo not drawn): the Inhibition is given as -5.33%.
Still for that read-out and setting: the figure for `CCCCc1ccc(NC(=O)Cn2c(=O)c3nnc(C(C)C)n3c3ccccc32)cc1` is 1.92%.
On the same count and under the same terms, the figure for `Cc1ccc(-c2ccc3nnc(CCC(=O)NCc4ccc(Br)cc4)n3n2)cc1` is 0.41%.
Regarding `COc1ccccc1-n1ccn2c(=O)n(Cc3ccc(F)cc3Cl)nc2c1=O`, the Inhibition is listed as -2.36%.
Regarding `N#Cc1ccc(NC(=O)Cn2nc3c(Oc4ccccc4)nccn3c2=O)cc1`, the Inhibition is recorded as -6.5%.
On the same count and under the same terms, the same measure for `COC(=O)c1ccc(NC(=O)Cn2nc3c4cc(-c5ccc(OC)cc5)nn4ccn3c2=O)cc1`: 3.86%; for `COc1cc(Cl)c(C)cc1NC(=O)Cn1nc2ccc(SC(C)(C)C)nn2c1=O`: 3.96%; for `CCCCOc1ccc(-c2cc3c4nnc(SCC(=O)Nc5ccc(OC)cc5)n4ccn3n2)cc1`: -9.08%.
Turning to `Cc1ccc(Oc2nc3ccccc3n3c(=O)n(CC(=O)Nc4ccc5c(c4)OCO5)nc23)cc1`, the Inhibition is -7.69%.
With `Cc1cc(Br)ccc1NC(=O)Cn1nc2c(Sc3ccccc3)nccn2c1=O`, the Inhibition is on record as -5.92%.
For `COc1ccccc1CNC(=O)Cn1nc2c(N3CCCCCC3)nccn2c1=O`, the Inhibition is -0.92%.
On the same count and under the same terms, the figure for `Cc1ccccc1N1CCN(c2nccn3c(=O)n(CC(=O)NCc4ccc(Cl)cc4)nc23)CC1` is -3.79%.
The same measure, in the same setting: the figure for `Cc1ccc(C)c(Cn2nc3ccc(-c4ccc(C)c(C)c4)nn3c2=O)c1` is -0.08%; for `COc1cccc(-n2ccn3c(-c4ccc([N+](=O)[O-])cc4)nnc3c2=O)c1` it is -8.12%; for `CCCCN(C)c1ccc2nnc(CCc3nc(-c4cc(OC)cc(OC)c4)no3)n2n1` it is -4.97%.
For the compound `COc1ccc(-c2cc3c4nn(CC(=O)Nc5cc(OC)ccc5OC)c(=O)n4ccn3n2)cc1`, the Inhibition is reported as 4.02%.
Consider `COc1cccc(CN(c2ccc(Cl)cc2)S(=O)(=O)c2ccc3nncn3c2)c1`, for which the Inhibition was -6.27%.
Turning to `O=C(Cn1nc2c(N3CCN(c4ccccc4)CC3)nccn2c1=O)Nc1ccc2c(c1)OCO2`, the Inhibition is listed as 0.21%.
The same measure, in the same setting: the figure for `Cc1c(Cl)cccc1NC(=O)CSc1nc2ccccc2n2c(C)nnc12` is 3.58%.
For `O=C(CSc1nnc2c(=O)n(-c3cccc(F)c3)ccn12)N1CCN(c2ccc(F)cc2)CC1`, the Inhibition is recorded as 1.02%.
As to `CC1CC(C)CN(c2nccn3c(=O)n(CC(=O)Nc4cccc(C(F)(F)F)c4)nc23)C1` (stereo not drawn), the Inhibition worked out at 0.9%.
Take `Cc1cccc(NC(=O)Cn2nc3c(SCc4ccc(Cl)cc4)nccn3c2=O)c1C`: the Inhibition was -3.65%.
Turning to `Cc1nnc2c(SCC(=O)Nc3ccc(F)cc3F)nc3ccccc3n12`, the Inhibition was 2.93%.
For `Cc1cccc(Sc2nc3ccccc3n3c(=O)n(CC(=O)Nc4c(C)cc(C)cc4C)nc23)c1`, the Inhibition is -2.19%.
The same measure, in the same setting: the same measure for `O=S(=O)(c1cccn2cnnc12)N(Cc1cccc(Cl)c1)c1ccc(F)cc1`: -14.45%.
Take `CCCCOc1ccc(-c2cc3c4nnc(SCC(=O)Nc5cc(F)ccc5C)n4ccn3n2)cc1`: the Inhibition was -11.69%.
The same measure, in the same setting: the figure for `O=C(CCc1nnc2c3cc(-c4ccc(F)cc4)nn3ccn12)NCc1ccccc1Cl` is -10.24%; for `O=c1c2nnc(SCc3ccc(Cl)cc3)n2ccn1-c1ccc(F)cc1` it is 2.84%.
The same measure, in the same setting: the figure for `CC1CCc2c(sc3ncn4c(=O)n(CC(=O)Nc5ccc6c(c5)CCC6)nc4c23)C1` (stereo not drawn) is -2.81%; for `Cc1cccc(C)c1NC(=O)Cn1nc2n(C)c(=O)c3c(c(-c4ccccc4)cn3C)n2c1=O` it is 0.54%; for `CCCc1nnc2c(=O)n(CC(=O)N3CCCc4ccccc43)c3ccccc3n12` it is -3.24%.
On the same count and under the same terms, the figure for `COc1cccc(-n2ccn3c(SCC(=O)N4CCN(c5ccccc5F)CC4)nnc3c2=O)c1` is -5.42%.
Take `O=C(CSc1nnc2c(=O)n(-c3ccc(F)cc3)ccn12)N1CCN(c2ccc(F)cc2)CC1`: the Inhibition was -2.88%.
Same read-out and setting: the figure for `Cc1cccc(C)c1NC(=O)Cn1nc2c3c4c(sc3ncn2c1=O)CCCC4` is -3.38%.
The same measure, in the same setting: the same measure for `O=C(Cn1nc2ccc(-c3ccccc3)nn2c1=O)NC1CCCCC1`: -1.26%; for `COc1cccc(-n2ccn3c(SCC(=O)NCc4ccc(Cl)cc4)nnc3c2=O)c1`: -3.71%.
The same measure, in the same setting: the same measure for `Cc1cccc(-c2nc(CSc3nc4ccccc4n4c(C)nnc34)c(C)o2)c1`: 1.23%; for `O=C(CCc1nnc2ccc(-c3ccc(Cl)cc3)nn12)NCc1ccc(F)cc1Cl`: -1.56%.
Regarding `COc1ccc(Cl)cc1NC(=O)CSc1nc2ccccc2n2c(C(C)C)nnc12`, the Inhibition is recorded as -1.47%.

For the origin of these results see ChEMBL document CHEMBL4513146, “CO-ADD screening of Karazin Kharkiv National University (Ukraine) compounds”.
